# Test results published in PubChem BioAssay (EPA / NIEHS).
# Several values for one entry are separate records, joined by “and”; a condition that tells them apart may be missing. Identical values can stand only once. Records with an inconclusive call do not appear. Where a structure was tested more than once in an assay, its records may differ in their call. Activity calls are given as the source filed them. Rule for the calls: active = hit-call score of the fitted dose curve at least 0.9, where 1 is the maximum; inconclusive = response in the unintended direction; inactive = score below 0.9.
# Test: TOX21_p53_BLA_p4_viability: Viability Assessment in the Tox21 HCT-116 p53 Agonism Beta-lactamase Assay, Phase 4 (AID 2283597);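 note: hits lower the luminescence signal meaning cytotoxicity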
# Source text: TOX21_p53_BLA_p4 is a cell-based, single-readout assay that uses HCT116, a human intestinal cell line, […] in a 1536-well plate.TOX21_p53_BLA_p4_viability is an assay readout measuring cellular ATP content and detected with CellTiter-Glo Luciferase-coupled ATP quantitation.TOX21_p53_BLA_p4_viability used a type of viability reporter where loss-of-signal activity can be used to understand changes in the cell viability. Furthermore, this assay endpoint can be referred to as a secondary readout, because this assay has produced multiple assay endpoints where this one serves a viability function. To generalize the intended target to other relatable targets, this assay endpoint is annotated to the cell cycle intended target family, where the subfamily is cytotoxicity.
# Thawing Method: Place 14 mL of pre-warmed thaw medium into a 15 mL of conical tub. Remove the vial of cells to be thawed from liquid nitrogen and thaw rapidly by placing at 37C in a water bath with gentle agitation for 1-2 minutes. Decontaminate the vial by wiping with 70% ethanol before opening in a biological safety cabinet. Transfer the vial contents drop-wise into 14 mL of thaw medium in a sterile 15-mL conical tub. Centrifuge cells at 900 rpm for 4 minutes and resuspend in thaw medium. Transfer contents to the T75 tissue culture flask containing Thaw Medium and place flask in a humidified 37C/5% CO2 incubator. Switch to growth medium at first passage.Propagation Method: Aspirate medium, rinse once in DPBS, add 0.25% Trypsin/EDTA and swirl to coat the cell evenly. Add an equal volume of Growth Medium to inactivate Trypsin after 2-3 minutes incubation at 37C. Centrifuge cells at 900 rpm for 4 minutes and resuspend in growth medium. Cell should be passage or fed at least twice a week.Assay Protocol: Harvest cells from culture in growth medium and resuspend in assay medium. 2.2 Dispense 4000 cells/5 uL/well into 1536-well black/clear bottom plates using a Multidrop dispenser. After the cells were incubated at 37C for 5 hours, 23 nL of compounds dissolved in DMSO were transferred to the assay plate by a PinTool resulting in a 217-fold dilution. Incubate the plates for 16 hours at 37C, 5% CO2. Add 1 uL of 6X LiveBLAzer FRET B/G (CCF4-AM) Substrate Mixture to each well using a BioRAPTR dispenser and incubate the plates at room temperature for 2 hours. Measure fluorescence intensity at 460 and 530 nm emission and 405 nm excitation by an Envision detector. Data is expressed as the ratio of 460nm/530nm emissions. Add 4 uL of Cell-titer Glo to each well using BioRAPTR and incubate the plates at room temperature for […]. For cell viability readout that measures cytotoxicity, 4 ul/well of CellTiter-Glo reagent was added into the assay plates using a Flying Reagent Dispenser. After 30 min incubation at room temperature, the luminescence intensity in the plates was measured using a ViewLux plate reader.
Compound,AC50,outcome
CCc1c(C(=O)NN2CCCCC2)nn(-c2ccc(Cl)cc2Cl)c1-c1ccc(Br)cc1,2.1 µM (active),
CCOc1ccc2c(c1)C(C)=CC(C)(C)N2,,inactive
COc1ccc(S(=O)(=O)N2C(=O)[C@@](c3ccccc3OC)(N3C[C@H](O)C[C@H]3C(=O)N(C)C)c3cc(Cl)ccc32)c(OC)c1,67.7 µM (active),
COc1cc(C=O)ccc1O,,inactive
Cc1ccc(N(C)C)cc1,,inactive
CCCCCC(=O)O,,inactive
CC(C)(C)c1cc(O)c(C(C)(C)C)cc1O,69 µM (active),
CC1(C)CC(N=C=O)CC(C)(CN=C=O)C1 (stereo not given),,inactive
CC1=C(/C=C/C(C)=C/C=C/C(C)=C/CO)C(C)(C)CCC1,78.5 µM (active),
Cc1nc(-c2ccc3c(c2)CCN(CCC2CCC(NC(=O)/C=C/c4ccc(F)cc4)CC2)CC3)no1 (stereo not given),,inactive
Nc1ccc(S(=O)(=O)c2ccc(N)cc2)cc1,,inactive
Nc1ccccc1N,23 µM (active),inactive
CC=Cc1ccc(O)c(OC)c1,,inactive
Cc1ccc2ncccc2c1,,inactive
CCCCCCCCCCCCCO,,inactive
CCCCC(CC)COC(=O)CC(C(=O)OCC(CC)CCCC)S(=O)(=O)O (stereo not given),50.1 µM (active) [middle of 4 runs],
COc1ccc2c(c1)c(CC(=O)O)c(C)n2C(=O)c1ccc(Cl)cc1,,inactive
Cc1cc(=O)[nH]c(=S)[nH]1,,inactive

Compound,AC50,outcome
COC(=O)c1ccc(O)cc1,,inactive
Nc1ccc2c(c1)C(=O)c1ccccc1C2=O,,inactive
Cc1ccc(C(C)C)c(O)c1,60.5 µM (active),inactive
Cc1cccc(Nc2cc(Cl)nc(SCC(=O)O)n2)c1C,,inactive
Cc1ccc(Cl)cc1,,inactive
CCCc1cc(=O)[nH]c(=S)[nH]1,,inactive
CCNc1cccc(C)c1,,inactive
O=C(OCCCCCOC(=O)c1ccccc1)c1ccccc1,,inactive
O=c1[nH]cc(F)c(=O)[nH]1,15.7 µM (active) and 9.55 µM (active),inactive
Nc1nc(N)c2nc(CNc3ccc(C(=O)N[C@@H](CCC(=O)O)C(=O)O)cc3)cnc2n1,0.0491 µM (active),inactive
CCOC(=O)C(C)(C)Oc1ccc(Cl)cc1,,inactive
Cc1cccc(C)c1O,,inactive
CCCCN(CCCC)CCCC,,inactive
CN1CCN(Cc2cc(-c3ccc4[nH]c(=O)oc4c3)co2)[C@@H](c2ccc(F)cc2)C1,,inactive
Cc1oc(-c2ccccc2)nc1CCOc1cccc2c1ccn2CCC(=O)O,,inactive
Cc1c(C(=O)O)c(O)cc2c1C(=O)c1c(O)c([C@@H]3O[C@H](CO)[C@@H](O)[C@H](O)[C@H]3O)c(O)c(O)c1C2=O,,inactive
COc1cc(/C=C/C(=O)CC(=O)/C=C/c2ccc(O)c(OC)c2)ccc1O,88.4 µM (active) and 23 µM (active),inactive
